Data reported in PubChem BioAssay AID488890 (Southern Research Specialized Biocontainment Screening …, 2010).
The whole screen tested about 320,000 compounds, of which about 1,300 (0.41%) were called active. Another 3% or so got no clear call; they are omitted. No rule for the calls is given here. Not all results are given here. Results with a measured potency or affinity are listed apart.

Assay: growth inhibition of non-replicating M. tuberculosis (AID 488890);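 also: plate controls were DMSO cells for no effect and high antibiotic wells for full effect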
Conditions: Mycobacterium tuberculosis non-replicating, at 25 µM, stronger effect = higher value

Structure (SMILES) | inhibition [%]
CCOc1cc(C(=O)NCc2ccc(-c3nc4ccccc4o3)cc2)cc(OCC)c1OCC | 5.09
O=C(Cc1ccc(Cl)cc1)N/N=C/c1ccccc1 | 16.8
Cc1ccc(/C=N\Nc2cn[nH]c(=O)c2Cl)cc1 | -3.74
CCc1ccccc1Nc1nc2ccccc2n1C | 43.6
CC(C)CNS(=O)(=O)c1ccc(S(=O)(=O)N2CCN(CCC#N)CC2)cc1 | 6.46
COc1cccc(/C=N/NC(=O)CNC(=O)c2ccc3c(c2)OCCO3)c1O | -7.52
O=C(N/N=C/c1ccccc1)c1ccc2c(c1)OCO2 | 51.5
COc1cccc(/C=N/NC(=O)N/N=C/c2cccc(OC)c2O)c1O | -1.08
COc1cc(/C=N/NC(=O)c2ccoc2C)cc(OC)c1O | -10
CCOc1cc(/C=N/NC(=O)c2ccc3c(c2)OCCO3)cc(Br)c1O | 11.1
O=C(N/N=C/c1ccc2c(c1)OCO2)c1ccc2c(c1)OCO2 | 23.3
CCN(CC(=O)Nc1sc2c(c1C#N)CCC(C)C2)Cc1nc2ccccc2c(=O)[nH]1 (stereo not given) | 5.89
NC(=O)C1CCCN1 (stereo not given) | 3.98
CC1(C)CC(=O)c2cnc(NCC3CCCO3)nc2C1 (stereo not given) | -8.53
COC(=O)CSc1nnc2c3c4c(sc3nc(-n3nc(C)cc3C)n12)COC(C)(C)C4 | 0.76
O=C1c2ccccc2C(=O)N1CCC#Cc1ccc2cc(CCCO)oc(=O)c2c1 | 12.8
O=C(Nc1ccccn1)c1ccc(COc2ccccc2Cl)o1 | 72.4
CCOc1ccc(OCc2ccc(C(=O)O)o2)cc1 | 18.9
O=C(c1ccc(COc2ccccc2Cl)o1)N1CCCC1 | -8.31
CCc1ccc(OCc2ccc(C(=O)NCc3ccccn3)o2)cc1 | 64.5
N/C(=N\N=C\c1cccs1)SC1CC(=O)N(c2ccc(Br)cc2)C1=O (stereo not given) | 7.06
Cc1cc(C(=O)N/N=C/c2c[nH]c3ccccc23)c(C)o1 | 4.64
Cc1cccc(C)c1NC(=O)Cc1cccs1 | 3.18

Structure (SMILES) | inhibition [%]
Cc1cc(C)c2nc(SC3CCOC3=O)cc(C)c2c1 (stereo not given) | 0.02
CC12CCC(C/C1=N\OC(=O)c1c(F)cccc1F)C2(C)C (stereo not given) | -9.61
CC(=O)Nc1ccc(Oc2nc(C(F)(F)F)nc3ccccc23)cc1 | 1.04
COCC1CCCCN1Cc1cn(-c2ccccc2)nc1-c1ccc2c(c1)OCO2 (stereo not given) | 0.23
CSc1ccccc1NC(=O)c1ccc(N2CCCC2=O)cc1 | 7.7
C=CCn1c(C)cc(C2=NNC(=NC(C)(C)C)SC2)c1C | 27
C=CCN=C1NN=C(c2cc(C)n(CC=C)c2C)CS1 | -5.39
Cc1cccc(NC(=O)c2cc3cc([N+](=O)[O-])ccc3s2)n1 | 16.8
CC(=O)Nc1ccc(S(=O)(=O)Nc2nccc(C)n2)cc1 | 20.2
CN(C)NC(=O)c1ccc([N+](=O)[O-])s1 | 11.4
O=C(Nc1ccccc1F)c1cc(C(=O)Nc2ccccc2F)cc([N+](=O)[O-])c1 | 5.63
Cc1ccnc(NS(=O)(=O)c2ccc(NC(=O)c3ccc(Cl)cc3[N+](=O)[O-])cc2)n1 | -0.5
Cc1cccc(C)c1NC(=O)c1ccc([N+](=O)[O-])s1 | 67
O=c1[nH]c2c(c(=O)n1C1CCCCC1)CCC2 | -6.62
COC(=O)c1cccc(CSc2nnc(-c3ccco3)n2-c2ccccc2)c1 | 24
C=CCC(C=C)S(=O)(=O)c1ccc(C)cc1 (stereo not given) | -2.81
CCCCCC1CC(/C(C)=N/NC(N)=O)OC1=O (stereo not given) | 9.08
CCNC(=O)COC(=O)c1cc(C)nc2ccccc12 | -1.86
COCCNC(=O)COC(=O)CSCc1nc2ccccc2s1 | -4.84
O=C(c1ccc(-c2nc3ccccc3s2)s1)N1CCOCC1 | -4.2
COCCNC(=O)c1nc2ccccc2s1 | 52.5
Cc1noc(C)c1COC(=O)c1ccc(-c2nc3ccccc3s2)s1 | 9.44
CCN1CCN(C(=O)c2ccc(-c3nc4ccccc4s3)s2)CC1 | -3.89

Structure (SMILES) | inhibition [%]
O=S(=O)(Nc1ccc2cn[nH]c2c1)c1ccc(C(F)(F)F)cc1 | 21.1
Cc1occc1C(=O)N/N=C/c1cccnc1 | -3.52
Cc1ccc(S(=O)(=O)NCc2ccccc2)cc1C(=O)NCCc1ccc(S(N)(=O)=O)cc1 | -1.65
CSc1ncc(CN2CCN(C3CCCC3)C(CCO)C2)cn1 (stereo not given) | 6.95
Cc1cc2oc(=O)cc(CN(C)Cc3cccc(F)c3)c2cc1C | 12.8
Cc1ccc(/C=C/C(=O)O)cc1S(=O)(=O)NCCCO | -0.14
CCOc1cc(/C=N/NC(=O)Cn2nc([N+](=O)[O-])cc2C)cc(Br)c1OCc1ccccc1C | -2.93
Cc1cc(C)nc(NN2C(=O)C=CC2=O)n1 | -13.2
C=CCC1(CC=C)CCCN1C(=O)CC1C(=O)NCCN1Cc1cccc(OC)c1OC (stereo not given) | -15.7
COC(=O)c1ccc(NC(=O)c2cccc(NC(=O)c3ccccc3)c2)cc1 | 32
CC1(C)CC2CC(C)(CN2C(=O)COC(=O)c2cccnc2Cl)C1 (stereo not given) | 14.2
O=C(Nc1c2c(nn1-c1ccc(F)cc1)CS(=O)(=O)C2)C1CCCC1 | -10.4
COc1cccc(OCCc2c(C)n[nH]c2C)c1 | 30.4
COc1ccc(OCCCCc2c(C)n[nH]c2C)cc1 | 78.2
COc1ccc(OCCCc2c(C)n[nH]c2C)cc1 | -13.9
Cc1n[nH]c(C)c1CCCCOc1ccccc1 | 78.1
Cc1ccc2c(c1)N(C(=O)CCC(=O)Nc1ccccc1Br)CC(C)O2 (stereo not given) | -2.28
CCOC(=O)N1CCN(C(=O)C2c3cc(OC)c(OC)cc3C(=O)N3CCc4ccccc4C23)CC1 (stereo not given) | -11.4
CC(=O)C1=C(C)Nc2ncnn2C1c1ccc(O)cc1 (stereo not given) | -8.89
O=C(COC(=O)/C=C/c1ccc(F)cc1)Nc1cccc(S(=O)(=O)N2CCCC2)c1 | 17.9
CC(=O)Nc1ccc(S(=O)(=O)n2cnc(C)c2)cc1 | -2.83
Cc1ccc2nnc(Cl)n2n1 | -5.68
FC(F)(Cl)c1nnc2ccc(Sc3ccccn3)nn12 | -6.69

Structure (SMILES) | inhibition [%]
FC(F)(F)c1nnc2ccc(N3CCCCCC3)nn12 | 8.69
FC(F)(F)c1nnc2ccc(N3CCCC3)nn12 | 1.54
Clc1ccc2nncn2n1 | 1.77
FC(F)(F)c1nnc2ccc(N3CCCCC3)nn12 | -3.88
Cc1cc(C)c2nc(NNC(=O)c3ccc(S(=O)(=O)N4CCCC(C)C4)cc3)sc2c1 (stereo not given) | -16.4
O=C(Nc1ccc(F)cc1)c1ccc(CSc2ccccc2)o1 | 77.5
COc1ccccc1NC(=O)c1ccc(CSc2ccccc2)o1 | 68.3
CN1CCN(c2nc3c(c(=O)[nH]c(=O)n3C)n2Cc2ccccc2F)CC1 | -2.87
COc1ccc(S(=O)(=O)/N=C2/C=CC(=O)C(C)=C2C)cc1 | 24.9
CC1=C/C(=N\OC(=O)/C=C/c2ccccc2)C(C)=CC1=O | 54.5
Cc1ccc2c(c1)/C(=N/OS(=O)(=O)c1ccccc1)CCS2 | 1.31
Cc1ccc(S(=O)(=O)ON=C2CCN(S(=O)(=O)c3ccccc3)CC2)cc1 | -9.7
CC(Cc1cccnc1)NC(=O)c1cc(COc2ccc(F)cc2Cl)on1 (stereo not given) | 15.8
CCN(CC)c1ccc(S(=O)(=O)N2CCOCC2)cc1NC(=O)CNCc1ccccc1 | -9.09
COc1cccc(C=NCCNC(=O)c2nonc2N)c1O | -21.9
Nc1nonc1C(=O)NCCN=Cc1ccccc1O | -0.48
COc1ccccc1C1C(C(=O)c2ccco2)=C(O)C(=O)N1c1cc(C)on1 (stereo not given) | 16.5
CN1C(=O)Cn2c1nc1ccccc12 | -4.7
COc1cc(/C=N/NC(=O)CCC(=O)Nc2ccc(C)cc2)ccc1O | 2.61
C=CCn1c(CCNC(=O)c2cccs2)nnc1SCC(=O)Nc1cccc(Cl)c1C | 40.6
Cc1ccc(C)c(NC(=O)CN(C)C(=O)CN2C(=O)NC3(CCc4ccccc43)C2=O)c1 (stereo not given) | 18.4
Cc1cc(C)n(-c2cccc3cccnc23)n1 | -3.86
Cc1ccc2cccc(NS(=O)(=O)c3ccccc3)c2n1 | 64.3

Structure (SMILES) | inhibition [%]
CCOC(=O)N1CCC(NC(=O)C2CCN(C(=O)c3cc4oc(C)cc4n3Cc3c(F)cccc3Cl)CC2)CC1 | 5.49
CCc1nc2nc(C)c(NS(=O)(=O)c3cccs3)c(=O)n2[nH]1 | -14.6
NC(=O)NC(=O)COC(=O)c1sc2ccccc2c1Cl | 1.75
COCc1nnc(NC(=O)c2sc3ccccc3c2Cl)s1 | 37.3
Cc1cnc(NC(=O)c2sc3ccccc3c2Cl)s1 | -6.31
NC(=O)COC(=O)CNC(=O)c1sc2ccccc2c1Cl | 8.7
CN(C(=O)COC(=O)c1n[nH]c(=O)c2ccccc12)c1ccccc1 | -7.8
Cc1cc(F)ccc1NC(=O)C1CCCO1 (stereo not given) | -3.85
COc1ccc(NC(=O)NNC(=O)c2ccc3ccccc3c2)cc1OC | -2.52
COc1ccc(/C=N\Nc2ccc([N+](=O)[O-])cc2[N+](=O)[O-])c(C(=O)O)c1OC | 39.2
Nc1c(N(CCC2=CCCCC2)C(=O)c2ccc([N+](=O)[O-])o2)c(=O)[nH]c(=O)n1Cc1ccccc1 | 38.8
N#CC/C(N)=N/NC(=O)CCCNc1ncc(C(F)(F)F)cc1Cl | 0.45
COc1ccc(Br)cc1/C(C)=N/NC1=NCCN1 | 21.5
CCOc1ccc(Br)cc1/C(C)=N\NC1=NCCN1 | 38
O=C1Nc2c(c(=O)[nH]c(=O)n2-c2ccc(F)cc2)C1(NS(=O)(=O)c1ccccc1)C(F)(F)F (stereo not given) | -0.54
CCCn1c(=O)c(C(=O)Nc2ncccc2O)c(O)c2ccccc21 | 66.8
CCCCCCn1c(=O)c(C(=O)Nc2ncccc2O)c(O)c2ccccc21 | 67.8
CCn1c(=O)c(C(=O)Nc2ccccn2)c(O)c2ccccc21 | 27.7
CCn1c(=O)c(C(=O)Nc2ncccc2O)c(O)c2ccccc21 | 23.7
C/C(CC(=O)Nc1ccc(Cl)cc1Cl)=N\NC(=O)C(=O)NCCO | 24.8
CCN(CC)C(=O)CSc1ccc(C(F)(F)F)cc1[N+](=O)[O-] | -2.61
CCOc1ccc(/C=N/NC(=S)NC2CC3CC2C2C=CCC32)cc1 (stereo not given) | -7.06
O=C(CNC(=O)c1[nH]cnc1C(=O)NC(c1ccccc1)c1ccccc1)OCc1ccccc1 | 44.5
